# Laboratory results published in PubChem BioAssay (Tox21).
# Inconclusive results are not listed. Entries that show only a call come without a potency. Active and inactive are the calls of the source. Calls follow the shape of the full dose curve.
# Assay: p53 small molecule agonists, cell-based qHTS assay with human liver microsomes: qHTS cell viability counter screen (AID 1963579); also: nearly all actives have a fitted effect of over 45% in size
# Conditions: p53RE-bla HCT-116 viability, ATP luminescence, 16 h, HLM; series mostly up to 66 µM
# Excerpt: National Center for Advancing Translational Sciences [NCATS]
# Division of Preclinical Innovation [DPI]
# U.S. Environmental Protection Agency [EPA]
# National Institutes of Environmental Health Sciences [NIEHS]
# National Toxicology Program [NTP]
# U.S. Food and Drug Administration [FDA]
# p53, a tumor suppressor protein, is activated following cellular insult, including DNA damage and other cellular stresses. The activation of p53 regulates cell fate by inducing DNA repair, cell cycle arrest, apoptosis, or cellular senescence. The activation of p53, therefore, is a good indicator of DNA damage and other cellular stresses. […] The activation of the reporter gene under culture conditions can be detected by fluorescence intensity. This cell line was used to screen the Tox21 10K compound library in the condition of presence of human liver microsomes and to identify agonists that activate the p53 signaling pathway after in vitro metabolic activation (Ooka et al., Archive of Toxicology 96:1975-1987, 2022).
# Tox21 Assay Protocol Summary:
# The p53RE-bla cells were dispensed at 4,000cells/3ul/well in 1536-well black-clear bottom plates. After the assay plates were incubated at 37 C, 5% CO2 incubator for 5 hours, 23 nL of compounds dissolved in DMSO, positive controls or DMSO only was transferred to the assay plate. Following compound addition, 3 uL of human liver microsomes (XenoTech, Kansas City, KS) at final concentration of 0.5 mg/mL and 1uL of B-Nicotinamide adenine dinucleotide 2'-phosphate (NADPH) at final concentration of 0.5 mg/mL were transferred to the assay plate. The plates were incubated at 37 C for 16 hours. 1 uL of LiveBLAzer detection mixture was added to each well and the plates were incubated at room temperature in the dark for 2 h. Fluorescence intensity at 460 and 530 nm emission and 405 nm excitation were measured by an Envision plate reader. For cell viability readout that measures cytotoxicity, 4 ul/well of CellTiter-Glo reagent was added into the assay plates using a Flying Reagent Dispenser. After 30 min incubation at room temperature, the luminescence intensity in the plates was measured using a ViewLux plate reader.
SMILES,Potency,"activity change, negative = cytotoxicity"
CC(C)(C)C(=O)CC(=O)C(C)(C)C,inactive,
CCCCC/C=C\CCC=O,inactive,
Nc1ccc(S(=O)(=O)Nc2ccnn2-c2ccccc2)cc1,,1.97% [at 13.5 µM] (inactive)
O=C(O)c1cccc(N(Cc2cccnc2)c2ccc(OC(F)F)c(OC(F)F)c2)c1,inactive,
O=C(O)Cc1csc(-c2ccc(Cl)cc2)n1,inactive,
CCOc1cccc(N)c1,inactive,
CC(C)(C)C(=O)/C=C/c1ccc(Cl)cc1,inactive,
O=S(=O)(Cl)c1c(Cl)cccc1Cl,inactive,
CC1=C(/C=C/C(C)=C\C=C\C(C)=C\C(=O)O)C(C)(C)CCC1,inactive,
Cc1cc(C)c(C=O)c(C)c1,inactive,
CC1=CC(=O)CC(C)(C)C1=O,inactive,
C[C@@]12C(=O)OC(=O)[C@]1(C)C1CCC2O1,inactive,
CC(=O)Nc1ccc(C)cc1C,inactive,
C=CC(OCC)OCC,inactive,
Clc1ccc2c(c1)CCc1cccnc1C2=C1CCNCC1,inactive,
Cc1cc(SC2=C(O)C[C@@](CCc3ccc(N)cc3)(C(C)C)OC2=O)c(C(C)(C)C)cc1CO,inactive,
CC(C)(O)CCCC1=CCC(C=O)CC1 (stereo not given),inactive,
CC(C)c1ccc(C#N)cc1,inactive,
CC(C)(O)C(=O)c1ccccc1,inactive,
CCOC(=O)C(=O)CCCCCCl,inactive,

SMILES,Potency,"activity change, negative = cytotoxicity"
COc1ccccc1OCC(O)COC(N)=O (stereo not given),inactive,
CCOC(=O)N1CCC(n2c(=O)[nH]c3cc(Cl)ccc32)CC1,inactive,
COc1cc(-c2ccc(N=C=O)c(OC)c2)ccc1N=C=O,inactive,
CN(C)CCc1c[nH]c2ccc(C[C@H]3COC(=O)N3)cc12,inactive,
N#Cc1ccc(CC(=O)c2cccc(C(F)(F)F)c2)cc1,inactive,
C=CC(=O)OCC1CCCO1 (stereo not given),inactive,
CC(=O)NC(=O)c1ccccc1O,inactive,
Cn1c(=O)c2c(ncn2CC(O)CO)n(C)c1=O (stereo not given),inactive,
Cn1c(=O)cc(Oc2ccc(F)cc2F)c2cnc(NCC(C)(C)O)nc21,inactive,
O=C(Nc1ccc2c(O)c(N=Nc3ccc(N=Nc4ccc(S(=O)(=O)O)cc4)cc3)c(S(=O)(=O)O)cc2c1)c1ccccc1,inactive,
Clc1cccnc1,inactive,
C[N+](C)(C)CCCCCCCCCC[N+](C)(C)C,inactive,
COc1cc2c(cc1OC)C(C(C(=O)N(CCc1ccc(OC)c(OC)c1OC)CCc1ccc(OC)c(OC)c1OC)c1ccccc1)=NCC2 (stereo not given),inactive,
Oc1ccc(C2CNCCc3c2cc(O)c(O)c3Cl)cc1 (stereo not given),inactive,
CCN(Cc1c(F)cccc1Cl)c1c([N+](=O)[O-])cc(C(F)(F)F)cc1[N+](=O)[O-],inactive,
Cc1nc2n(c(=O)c1CCN1CCC(c3noc4cc(F)ccc34)CC1)CCCC2,inactive,
CC(C)C[C@@H]1[C@H](c2ccccc2)OC(=O)N1CCCN1CCCCCC1,inactive,
C[N+](C)(C)CCOC(=O)CCC(=O)OCC[N+](C)(C)C,inactive,
CCCC(=O)OCCC(C)C,inactive,
CCCCCCCCCCCCCC(=O)OCC(O)CO (stereo not given),inactive,
